Hits are enriched below; roughly 19% of the tested compounds scored in any of these assays.
KB-V1 MDR tox = KB-V1 MDR subline cytotoxicity; KB-V1 MDR cells viability, CellTiter-Glo, 72 h; Potency, µM (top dose mostly 46.1 µM), actives largely listed as cytotoxic; 400,000 compounds, 3.4% hits; AID 1347076; note: nearly all actives have a fitted effect of over 60% in size
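Compound-treated KB-V1 multidrug-resistant cells, 72 h, 37 degrees C; viability by CellTiter-Glo. Fitted qHTS curves give the values.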
TDP1 cell CPT = DT40-hTDP1 cell growth loss with CPT; 420,000 compounds, 12% hits; Potency, µM (titrated, usually from 46.2 µM), inactives show top-dose activity change, negative = growth inhibition, most hits filed as inhibitors; chicken DT40 Tdp1-/-;hTDP1 cells + 20 nM CPT, ATP luminescence, 48 h; note: nearly all actives have a fitted effect of over 55% in size
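Cell growth measured by CellTiter-Glo luminescence after a minimum 48 h, 37 C compound exposure with 20 nM CPT in Tdp1-knockout DT40 cells stably expressing hTDP1, seeded 400/well; qHTS titration format.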
HT1080NT lethal = kills 2HG-producing HT-1080-NT fibrosarcoma cells; HT-1080-NT fibrosarcoma viability, CellTiter-Glo ATP luminescence, 48 h; Potency, µM (series often up to 46.1 µM), without a hit: at the top dose activity, negative = less viability, usual class: cytotoxic; 360,000 compounds, 1.6% hits; AID 686970;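 note: NT is the 2HG producing partner of a matched IDH1 knockdown line; 0% = DMSO-treated cells and -100% = media-only wells without cells; nearly all actives have a fitted effect of over 55% in size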
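A 48-hour cytotoxicity screen used HT-1080-NT cells plated 2 hours before compound delivery. ATP-based CellTiter-Glo luminescence measured viability, normalized to DMSO and no-cell controls.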
KB-3-1 cytotox = kills parental KB-3-1 adenocarcinoma cells; KB-3-1 viability, CellTiter-Glo ATP luminescence, 72 h; 400,000 compounds, 1.4% hits; AID 1347075; Potency, µM (top dose mostly 46.1 µM), most hits filed as cytotoxic; note: nearly all actives have a fitted effect of over 60% in size
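Parental KB-3-1 adenocarcinoma cells in phenol-red-free DMEM with 10% FBS were pin-treated with compounds at several concentrations, incubated 72 h at 37 °C, and viability read by CellTiter-Glo luminescence; concentration-effect curves were fitted after normalization.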
HT1080 IDH1KD tx = kills HT-1080 cells with IDH1 knockdown; AID 686971; 360,000 compounds, 2% hits; Potency, µM (series often up to 46.1 µM), for the others: at the highest dose activity, negative = toxicity, actives largely listed as cytotoxic; HT-1080 IDH1 knockdown viability, ATP luminescence, 48 h;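 note: 0% = DMSO wells and -100% = cell-free medium wells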
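After a 2 h attachment period, IDH1KD HT-1080 cells took pin-transferred compound for 48 h at 37 °C; ATP-based luminescence after 10 min room-temperature reagent incubation reported viability.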
TDP1 cell noCPT = qHTS for Inhibitors of human tyrosyl-DNA phosphodiesterase 1 (TDP1): qHTS in cells in absence of CPT; DT40 Tdp1-/- hTDP1 cells, no CPT, ATP luminescence, 48 h; Potency, µM (titrated, usually from 46.2 µM), for the others: top-dose activity change, negative = growth inhibition, hits mostly inhibitors; 420,000 compounds, 15% hits; AID 686978, 2013; note: nearly all actives have a fitted effect of over 55% in size
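Growth kinetics read by CellTiter-Glo luminescence after ≥48 hr at 37 °C. Cells: DT40 Tdp1-/- stably carrying human TDP1, 400 per well, compound exposure in the absence of CPT (DMSO vehicle).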
An asterisk follows results filed as active; i = inactive; ? = inconclusive; nt = no result given; [ ] = dose if it differs, or a comment. Calls come from the whole dose curve; as a rule, active = well fitted curve in the direction sought with a large enough effect; inconclusive = small, poorly fitted or top-dose-only effect, or another doubt; inactive = no such curve, though single readings can be large; an effect the other way counts as inactive or inconclusive. Unless noted, % is set by controls: 0 for no effect and ±100 for the full control effect; potency is the fitted concentration of half-maximal effect.

SMILES | KB-V1 MDR tox | TDP1 cell CPT | HT1080NT lethal | KB-3-1 cytotox | HT1080 IDH1KD tx | TDP1 cell noCPT
O=C(NC1=NCCS1)c1cc(-c2cccc(Br)c2)nc2ccccc12 | 15µM* | -26% | -1% | ? | -18% | ?
NC(=O)C1CCN(Cc2nc(-c3cccs3)no2)CC1 | ? | -7% | 3% | i | 14% | -6%
CN(C(=O)c1ccc(NC(=O)Cc2cccc(NC(=O)C3CCCN(C(=O)C4CCC4)C3)c2)cc1)C1CCCC1 (centres undefined) | i | 0.18µM* | -10% | i | 3% | ?
Cc1cc(C)c(C(N)=O)c(SCC(=O)c2ccc(Cl)cc2)n1 | i | ? | 0% | i | -6% | ?
CCC[C@@H](CN1CCC[C@H]1CN1C(N)=NC[C@H]1CC(C)C)N1C[C@@H](Cc2ccccc2)N(CCc2ccc(Cl)c(Cl)c2)C1=N | i | 21µM* | -2% | i | -2% | ?
O=C(NCCc1ccc(Cl)cc1)c1ccc2c(c1)N(Cc1ccccc1F)C(=O)c1ccccc1S2(=O)=O | i | ? | nt | i | nt | ?
O=C(NCc1ccccc1)C1=C[C@@H](c2csc3ccccc23)C[C@@H](OCc2ccc(CO)cc2)O1 | 21µM* | 2.9µM* | -16% | 21µM* | -28% | 4.6µM*
O=C(c1ccncc1)N1CCC2(CC1)CCN(c1ccccn1)CC2 | nt | -21% | nt | nt | nt | ?
CO[C@H]1CN(C)C(=O)c2cc(NC(=O)C3CCCC3)ccc2OC[C@@H](C)NC[C@H]1C | i | 17% | 18% | i | 8% | 2%
CN(C(=O)c1cccc(NC(=O)Cc2cccc(NC(=O)C3CCN(C(=O)CCc4ccccc4)CC3)c2)c1)C1CC1 | i | -96% | 1% | i | -6% | 23µM*
COc1ccc2c(c1)NC(c1ccc(N(C)C)cc1)c1cccn1-2 (centres undefined) | ? | ? | -11% | i | -19% | 15µM*
Cc1cccc(C(=O)NCCNC(=O)c2cccc(C)c2)c1 | i | -17% | 2% | i | -4% | 29µM*
O=C(CSc1nnc2c(n1)[nH]c1ccccc12)N1CCCCC1 | i | 0% | -13% | i | 1% | -27%
CCn1c(=NC(=O)c2cccc(N3C(=O)CCC3=O)c2)sc2c(C)ccc(OC)c21 | i | 18µM* | -23% | i | -10% | -76%
O=C(NC(C(=O)N/N=C/c1c2ccccc2cc2ccccc12)c1n[nH]c(=O)c2ccccc12)c1ccccc1 (centres undefined) | i | 8.2µM* | -3% | i | -4% | 10µM*
COc1ccc(S(=O)(=O)N2CCOC2CNC(=O)C(=O)NCCCN2CCCC2=O)cc1OC (centres undefined) | ? | -1% | -3% | i | -7% | -8%
CCOC(=O)c1[nH]c(C)c(CCC(=O)Nc2c(C)cc(C)cc2C)c1C | i | ? | nt | i | nt | 21µM*
CCn1cc(C(=O)NCCc2ccc(OC)c(OC)c2)c(=O)c2cc(S(=O)(=O)N3CCOCC3)ccc21 | i | ? | -9% | i | -6% | 18µM*
CCc1ccc2c(c1)/C(=N/N(C)C(=S)NC)C(=O)N2 | ? | -5% | -2% | i | 0% | -18%
Cc1cc(S(=O)(=O)N2CCN=C2c2ccccc2)c(C)cc1Cl | ? | -30% | -1% | i | -3% | ?
C/C=C/c1ccc(OCCOc2cc(C=O)ccc2OC)c(OC)c1 | 15µM* | ? | -22% | i | -13% | 26µM*
Cc1ccc(NC(=O)CSc2nc3ccccc3nc2Cc2ccccc2F)cc1F | ? | 17% | nt | i | nt | 1%
CCN(CC(=O)Nc1ccccc1C(F)(F)F)C(=O)c1cc2c(s1)CCCCC2 | i | ? | -16% | i | -17% | 23µM*
CCC(O)c1c(-c2ccccc2)nn(C)c1Cl (centres undefined) | i | ? | 5% | i | 0% | 15µM*
COc1cc(-c2cc(=O)c3ccccc3o2)ccc1O | ? | ? | -10% | i | -16% | ?

Bioassay records from PubChem BioAssay.
